# KCNQ2 pot: potentiators of rat KCNQ2 potassium channel; O88943; CHO-K1 KCNQ2, FluxOR thallium flux fluorescence; hits give high values; B-score at 10 µM; 310,000 compounds, 0.54% hits;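 active = fluorescence ratio B-score at least 3 SD of library B-scores, with initial fluorescence B-score within 3 of them, cut at about 5.3 in these data; same plate scores as AID 2156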;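 also: B-score of peak minus minimum over baseline fluorescence ratio after K+ and Tl+ stimulus; positive B-score means potentiation of KCNQ2 with more thallium influx and brighter signal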
# Target sequence (O88943 whole entry, looked up): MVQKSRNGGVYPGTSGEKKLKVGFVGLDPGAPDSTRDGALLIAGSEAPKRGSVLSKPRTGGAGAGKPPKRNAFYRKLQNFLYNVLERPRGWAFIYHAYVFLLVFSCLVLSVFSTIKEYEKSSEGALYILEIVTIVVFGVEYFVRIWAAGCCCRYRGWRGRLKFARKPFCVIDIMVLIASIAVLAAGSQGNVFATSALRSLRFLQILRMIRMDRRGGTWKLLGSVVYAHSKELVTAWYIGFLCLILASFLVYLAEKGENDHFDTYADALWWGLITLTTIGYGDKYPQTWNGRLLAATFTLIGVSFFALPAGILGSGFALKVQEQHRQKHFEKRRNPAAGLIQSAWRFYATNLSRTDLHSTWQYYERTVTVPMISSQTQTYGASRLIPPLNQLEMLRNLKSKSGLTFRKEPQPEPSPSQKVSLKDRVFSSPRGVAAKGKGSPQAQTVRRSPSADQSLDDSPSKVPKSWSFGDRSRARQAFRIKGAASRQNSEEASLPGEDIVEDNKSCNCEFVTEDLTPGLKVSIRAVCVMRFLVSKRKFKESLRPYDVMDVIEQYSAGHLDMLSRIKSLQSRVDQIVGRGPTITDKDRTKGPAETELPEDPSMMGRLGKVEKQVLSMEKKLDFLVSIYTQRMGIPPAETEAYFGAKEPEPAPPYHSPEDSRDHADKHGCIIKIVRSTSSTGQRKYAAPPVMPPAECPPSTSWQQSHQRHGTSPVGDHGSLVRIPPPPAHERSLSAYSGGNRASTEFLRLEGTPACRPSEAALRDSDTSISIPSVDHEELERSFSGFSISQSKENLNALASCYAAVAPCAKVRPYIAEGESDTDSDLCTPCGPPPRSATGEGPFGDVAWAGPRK
# KCNQ2 block: inhibitors of rat KCNQ2 potassium channel; O88943; AID 2156; 310,000 compounds, 1.1% hits; CHO-K1 KCNQ2, FluxOR thallium flux, 20 min; hits give low values; B-score at 10 µM;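 active = fluorescence ratio B-score at most minus 3 library SDs, with starting brightness B-score within 2 library SDs, cut at about -5.5 in these data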
# The depositor's hits bear a star; i = inactive; . = not tested or not shown. Only some compounds are listed: those with a hit (about 1.6% of all), similar ones and a draw of the others.
SMILES,KCNQ2 pot,KCNQ2 block
CCc1ccc(NC(=O)c2nc(S(=O)(=O)Cc3ccccc3)ncc2Cl)cc1,0.71,i
CCC12C(=O)C(CC)(C(c3ccccc3)=C1c1ccccc1)[C@@H]1C(=O)N(c3ccc(C)cc3)C(=O)C12 (some centres not stated),.,i
O=S(=O)(NCCSCc1ccc(Cl)cc1Cl)c1ccc2c(c1)OCCO2,.,i
COc1ccccc1C(c1nnnn1CCc1ccccc1)N1CCN(c2ccccc2)CC1 (configuration not stated),.,i
O=C(NCCN1CCOCC1)c1cc(-c2ccccc2)on1,.,i
CC(=O)c1c(N)c(C#N)c(C)n1-c1ccc(Br)cc1,0.25,i
Cc1ccccc1N(C(=O)c1csnn1)C(C(=O)NC(C)(C)C)c1cccs1 (configuration not stated),.,i
Cc1cc(C)nc(Nc2ccc(C)c([N+](=O)[O-])c2)n1,0.05,i
O=C(O)CC1NC(=O)N(C2CCCCC2)C1=O (configuration not stated),0.58,i
CC1=NN(c2ccccc2)C(=O)C1N=Nc1ccccc1 (configuration not stated),0.46,i
Cc1ccc(S(=O)(=O)Oc2ccccc2/C=N/NC(=O)c2c(Cl)cnn2C)cc1,-6,-6*
CCNC(=O)NC(=O)CSc1ccc2ccccc2c1,.,i
CCNC(=S)NN=C1c2ccccc2-c2ccccc21,2,i
Oc1ccc2ccccc2c1CN1CCN(c2ccccc2F)CC1,13*,i
Cc1ccc(C)c(N2CCN(C(=O)CCC(=O)Nc3nnc(CC(C)C)s3)CC2)c1,1.4,i
CCn1c(COc2cccc(OC)c2)nnc1SCC(=O)Nc1cc(OC)ccc1OC,.,i
COc1cccc(CN2CCN(C(=O)c3cc(-c4ccncc4)nc4ccc(C)cc34)CC2)c1,-5.9,-5.9*
C=CCN(Cc1ccc(OC)c(OC)c1)C(=O)N1CCOCC1,.,i
CC(=O)N1CCN(c2cc(N3CCc4ccccc4C3)c(F)cc2[N+](=O)[O-])CC1,-5.6,-5.6*
O=C(CCN1CCN(C(=O)c2ccccc2)CC1)c1ccc(Br)cc1,-9,-9*
c1ccc(CCn2c3ccccc3c3nnc(SCc4ccc5nonc5c4)nc32)cc1,-6.2,-6.2*
Nc1ccc(/C=C/C(=O)c2cccs2)cc1,-6.9,-6.9*
COc1ccccc1NC(=O)CN1CCN(c2ccccc2F)CC1,-5.8,-5.8*
COC(=O)c1ccccc1-n1c(CCC(=O)O)ccc1-c1ccccc1,0.62,i
CC1(C)SC(=S)N(/N=C/c2ccc(O)cc2)C1N(O)C(=O)Nc1ccc([N+](=O)[O-])cc1 (configuration not stated),-7.5,-7.5*
SMILES,KCNQ2 pot,KCNQ2 block
Cn1nc(C(F)(F)F)c2cc(NC(=O)OCc3ccc(F)cc3)sc21,4.4,i
O=C(CCSc1ccc(F)cc1)Nc1ccc(-n2cnnn2)cc1,0.65,i
Cc1cccc(C)c1Nc1c(-c2ccc(N3CCOCC3)cc2)nc2cnccn12,0.33,i
Cc1ccc(C2OC3=C(C(=O)CC(C)(C)C3)C(N)=C2C#N)o1 (configuration not stated),5.3*,i
Cc1ccc(Cn2nnc3c(=O)[nH]c(C(=O)NCc4ccco4)nc32)cc1,1.5,i
CCOc1cccc(-c2nnc3sc(-c4cccs4)nn23)c1,0.35,i
COCCOC(=O)C1=C(C)Nc2ncnn2C1c1ccco1 (configuration not stated),0.63,i
COc1ccc(C)cc1NC(=O)C(=O)NNC(=O)COc1ccc(Cl)cc1,11*,i
Cn1c2ccccc2c(=O)c2ccc(C#CC3(N)CCCCC3)cc21,-7.3,-7.3*
CCOCCc1nnc(NC(=O)C2CCN(C(=O)c3ccco3)CC2)s1,0.17,i
CCOc1cccc(/C=N/Nc2nc(N3CCCC3)nc(N3CCCC3)n2)c1O,1.3,i
O=C1CC(=O)N(CCc2ccccc2)C(=O)N1CCc1ccccc1,2.8,i
Cc1c[nH]c2cccc(OCC(CNC(C)(C)C)OC(=O)c3ccccc3)c12 (configuration not stated),.,i
CCOC(=O)c1c(C)[nH]c(C(=O)OCC(=O)Nc2cc(C)nn2-c2ccccc2)c1C,.,i
O=C(NCc1ccc2c(c1)OCO2)NC12CC3CC(CC(C3)C1)C2,25*,i
COc1ccc(OC)c(-c2cc(C(=O)Nc3c(C)n(C)n(-c4ccccc4)c3=O)no2)c1,0.8,i
Cc1ccc(NC(=O)CC2C(=O)OCC3CCCCN32)cc1Cl (configuration not stated),.,i
CC(C)(C)OC(=O)NC(CCCCNC=O)C(=O)O (configuration not stated),-6.6,-6.6*
CCC[C@@H](CNC)NC[C@H](Cc1ccccc1)NCCCCc1ccccc1,-6,-6*
CC1=NOC(=O)/C1=C\c1ccc(-c2ccc(Br)cc2C(=O)O)o1,1.2,i
Cn1cc(CN2CCC(n3nccc3NC(=O)c3ccccc3Cl)CC2)cn1,1.1,i
O=c1[nH]c(=O)n([C@H]2C[C@H](O)[C@@H](CO)O2)cc1C(F)(F)F,0.94,i
COc1ccccc1C(=O)Nc1c(C(=O)N(CCN(C)C)Cc2ccco2)oc2ccccc12,-7,-7*
COc1cc(/C=N/NC(=O)C(NC(=O)c2ccccc2)c2n[nH]c(=O)c3ccccc23)ccc1OCC(N)=O (configuration not stated),2,i
C/C(=C\C(=O)c1ccc(Br)cc1)Nc1ccc(Cl)cc1,.,i
SMILES,KCNQ2 pot,KCNQ2 block
Clc1ccc(-c2nc(NCCCN3CCOCC3)c3ccccc3n2)cc1,-7.9,-7.9*
Cc1cccnc1Nc1nc(-c2ccccc2)cs1,-7.8,-7.8*
CC(C)CC(C(=O)N1CCc2ccccc2C1)N1C(=O)c2ccccc2C1=O (configuration not stated),-6.5,-6.5*
c1ccc(-c2n[nH]c3c2CCC3)cc1,.,i
COc1ccc(C2=NOC(C(=O)N3CCCc4ccccc43)C2)cc1 (configuration not stated),0.12,i
O=C1c2ccccc2NC(c2ccccc2)N1CCCN1CCOCC1 (configuration not stated),.,i
Cc1ccc2nc(N3CCN(C(=O)CCC(=O)O)CC3)nc(-c3ccccc3)c2c1,.,i
C#CCN(C)CC/C=C1\c2ccccc2CSc2ccccc21,-6,-6*
CNS(=O)(=O)c1cccc(C(=O)OCC(=O)/C=C2/N(C)c3ccccc3C2(C)C)c1,1.3,i
Cc1ccc(C(C(=O)NC2CCCCC2)N(CC2CCCO2)C(=O)CNC(=O)c2cccs2)cc1 (configuration not stated),.,i
CC(=O)Nc1ccc(NC(=O)Cc2sc(-c3cccnc3)nc2-c2ccc(C)cc2)cc1,.,i
CCN(CC)S(=O)(=O)c1ccc(NC(=O)COc2nc3ccccc3nc2N2CCOCC2)cc1,.,i
CN(C(=O)c1ccc(Br)cc1)C1CCS(=O)(=O)C1 (configuration not stated),0.91,i
O=c1c2ccccc2nc(SCc2cc(F)cc3c2OCOC3)n1Cc1ccco1,-8,-8*
Cn1c(SCC(=O)Nc2ccc(Cl)cc2F)nnc1-c1ccco1,-5.8,-5.8*
O=c1cc(-c2ccccc2)[nH]c2[nH]n(-c3ccccc3)c(=O)c12,0.84,i
Cc1ccccc1NC(=S)Nc1ccccc1,1,i
Cc1ccc(C)c(NC(=O)CN(C)C(=O)c2cc([N+](=O)[O-])ccc2N2CCOCC2)c1,0.91,i
